Measurements published in PubChem BioAssay (NCATS).
Inconclusive results are not listed. Entries that show only a call come without a potency. The source made the active and inactive calls. The call rests on the fitted dose curve; in most records, active means well fitted inhibition curve with a large enough effect; inconclusive means small, poorly fitted or top-dose-only effect; inactive means no such curve, though single readings can be large or run the other way.

Legend:
[1] = system: Zika virus NS2B-NS3 protease (unlinked complex); assay: Primary screen GU Rhodamine qHTS for Zika virus inhibitors: Unlinked NS2B-NS3 protease assay (AID 1347159); details: Recombinant ZIKV NS2B-NS3 protease, Rhodamine110 substrate fluorescence; series mostly up to 107 µM; further: nearly all actives have a fitted effect of over 60% in size
Outline: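 Percent inhibition came from the 15-min rise in Rhodamine110 fluorescence (1.5 microM substrate, ~15% conversion), normalized to no-inhibitor and no-enzyme wells and Hill-fitted. Unlinked protease, 25 nM, pH 8.0 Tris buffer; compounds up to 114 microM, 15-min preincubation.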

[2] = system: Zika virus NS2B-NS3 protease (linked construct); assay: Primary screen NINDS Rhodamine qHTS for Zika virus inhibitors (AID 1347160); details: purified NS2B-NS3 protease, Rhodamine110 substrate fluorescence; series mostly up to 57.1 µM; further: nearly all actives have a fitted effect of over 55% in size
Outline: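 Rhodamine110-peptide cleavage (1.5 µM substrate) by 25 nM linked NS2B-NS3 enzyme at pH 8.0 (Tris, Tween 20), after 15 min RT preincubation with compounds; 15-min fluorescence change normalized to controls and Hill-fitted.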

SMILES | Potency [1] | Potency [2]
CC1=CC(=O)C[C@H]2[C@@H]1CC[C@@H](C)[C@]21CO[C@H](c2ccoc2)C1=O | inactive | inactive
COc1cc(/C=C/C(=O)OC2[C@H](O)CC(O)(C(=O)O)C[C@H]2O)ccc1O (stereo not given in full) | inactive | inactive
C[C@@H]1C(=O)O[C@H]2CC34[C@H]5C[C@@H](C(C)(C)C)C36[C@@H](OC(=O)[C@@H]6O)OC4(C(=O)O5)[C@]21O (stereo not given in full) | inactive | inactive
CC1(C)CCC[C@@]2(C)[C@H]1[C@H](O)C=C1COC(=O)[C@@]12O | inactive | inactive
C[C@@H]1C[C@H](O[C@@H]2O[C@H](CO[C@@H]3OC[C@](O)(CO)[C@H]3O)[C@@H](O)[C@H](O)[C@H]2O)CC(C)(C)[C@H]1/C=C/[C@@H](C)O | inactive | inactive
Cc1ccc(C(=O)Nc2ccc(Oc3cc4cnn(C)c4cc3-c3cn[nH]c3)c(F)c2)c(=O)n1-c1ccc(F)cc1 | inactive | inactive
CC[C@H]1OC(=O)[C@H](C)[C@@H](OC2C[C@@](C)(OC)[C@@H](O)[C@H](C)O2)[C@H](C)[C@@H](OC2O[C@H](C)C[C@H](NC)[C@H]2O)[C@](C)(O)C[C@@H](C)CN(C)[C@H](C)[C@@H](O)[C@]1(C)O (stereo not given in full) | inactive | inactive
COc1cc(/C=C/C(=O)OC(C)(C)C(OC2OC(CO)C(O)C(O)C2O)C(=O)OCc2ccc(OC3OC(CO)C(O)C(O)C3O)cc2)ccc1O (stereo not given) | inactive | inactive
O=C(c1ccc(F)cc1)C1CCN(CCn2c(=O)nc3n(c2=O)CCCC3)CC1 | inactive | inactive
C/C(=C\CCC(C)(O)c1ccc(C)cc1)C(=O)O (stereo not given) | inactive | inactive
